Source: PubChem BioAssay
Hits are enriched below; roughly 19% of the tested compounds scored in any of these assays.
ELG1 DNA repair: qHTS screen for small molecules that inhibit ELG1-dependent DNA repair in human embryonic kidney (HEK293T) cells expressing luciferase-tagged ELG1. HEK293T ELG1-luciferase reporter, luminescence, 16 h; DNA damage induced by 5-fluorouridine. actives 2.3% (n = 330,000). Potency, µM (doses to about 46.1 µM), for inactives: at the highest dose activity change, negative = inhibition, hits mostly inhibitors. AID 504467, 2011; further: potency means the concentration at half of the fitted maximal effect; nearly all actives have a fitted effect of over 55% in size
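Quantitative HTS, concentration-response format. 2,000 cells/well co-treated with 5-fluorouridine and compound, 16 hr in 5% CO2 at 37 °C; ONE-Glo luminescence read after 30 min.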
DT40 TDP1 CPT: qHTS for Inhibitors of human tyrosyl-DNA phosphodiesterase 1 (TDP1): qHTS in cells in presence of CPT; chicken DT40 Tdp1-/-;hTDP1 cells + 20 nM CPT, ATP luminescence, 48 h; Potency, µM (series often up to 46.2 µM), for inactives: at the top dose activity change, negative = growth inhibition, most hits filed as inhibitors; actives 12% (n = 420,000); AID 686979, 2013; further: potency means the concentration at half of the fitted maximal effect; nearly all actives have a fitted effect of over 55% in size
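Chicken DT40 Tdp1-/- cells complemented with human TDP1, 400 cells/well, exposed to compounds plus 20 nM camptothecin for at least 48 h at 37 C; viability read as ATP content by CellTiter-Glo luminescence.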
HT1080-NT tox: qHTS for induction of synthetic lethality in tumor cells producing 2HG: qHTS for the HT-1080-NT fibrosarcoma cell line; AID 686970, 2013; actives 1.6% (n = 360,000); Potency, µM (series often up to 46.1 µM), for inactives: at the top dose activity, negative = less viability, most hits filed as cytotoxic; HT-1080-NT fibrosarcoma viability, CellTiter-Glo ATP luminescence, 48 h;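 further: NT is the 2HG producing partner of a matched IDH1 knockdown line; potency means the concentration at half of the fitted maximal effect; 0% = DMSO-treated cells and -100% = media-only wells without cells; nearly all actives have a fitted effect of over 55% in size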
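Viability by CellTiter-Glo luminescence after 48 h compound exposure at 37C of HT-1080-NT cells (750/well, RPMI, 5% FBS). % activity scaled between DMSO wells and medium-only wells, then curve-fitted and categorized by curve class.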
IL1B secr inh: qHTS for Inhibitors of Inflammasome Signaling: IL-1-beta AlphaLISA Primary Screen; THP-1 LPS/ATP IL-1B secretion, AlphaLISA, 16 h; hits give low values; activity change, % at 57.5 µM; actives 4.7% (n = 360,000); in the data active means activity change below about -50%; inconclusive means mostly about -30% to -49%
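Secreted IL-1B measured by AlphaLISA bead assay after 16 h compound exposure of THP-1 cells; compounds (final up to 57.5 uM) added 1 h before LPS (250 ng/mL) and ATP (1.25 mM) stimulation; lower signal means less secretion.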
HT1080 IDH1KD tx: qHTS for induction of synthetic lethality in tumor cells producing 2HG: qHTS for the HT-1080-IDH1KD cell line. HT-1080 IDH1 knockdown viability, ATP luminescence, 48 h. Potency, µM (top dose mostly 46.1 µM), inactives show top-dose activity, negative = toxicity, actives largely listed as cytotoxic. actives 2% (n = 360,000). AID 686971, 2013;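 further: potency means the concentration at half of the fitted maximal effect; 0% = DMSO wells and -100% = cell-free medium wells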
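HT-1080-IDH1KD cells (IDH1 knocked down), 750/well in RPMI with 5% FBS, treated with compound 48 h at 37 degrees C. Viability by CellTiter-Glo luminescence, normalised to DMSO and no-cell wells; concentration-response curves classed.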
DT40 TDP1 no CPT: qHTS for Inhibitors of human tyrosyl-DNA phosphodiesterase 1 (TDP1): qHTS in cells in absence of CPT. Potency, µM (top dose mostly 46.2 µM), inactives show at the highest dose activity change, negative = growth inhibition, actives largely listed as inhibitors. actives 15% (n = 420,000). AID 686978, 2013. DT40 Tdp1-/- hTDP1 cells, no CPT, ATP luminescence, 48 h; further: potency means the concentration at half of the fitted maximal effect; nearly all actives have a fitted effect of over 55% in size
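Growth kinetics read by CellTiter-Glo luminescence after ≥48 hr at 37 °C. Cells: DT40 Tdp1-/- stably carrying human TDP1, 400 per well, compound exposure in the absence of CPT (DMSO vehicle).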
* = called active by the depositor. Unless noted, the call rests on the fitted dose curve; in most records, active means well fitted curve in the direction sought with a large enough effect; inconclusive means small, poorly fitted or top-dose-only effect, or another doubt; inactive means no such curve, though single readings can be large; an effect the other way counts as inactive or inconclusive. Unless noted, on the % scale 0 is the no-effect control and ±100 the full control effect.

For Cc1ccc(CN2[C@@H](c3ccccc3)COCCS2(=O)=O)cc1 the results were ELG1 DNA repair 4%, DT40 TDP1 CPT inconclusive, HT1080-NT tox 10%, IL1B secr inh -1, HT1080 IDH1KD tx 4% and DT40 TDP1 no CPT inconclusive.
CN(C[C@H](Cc1ccccc1)N(C[C@H](Cc1cccc2ccccc12)N(CCc1ccccc1)N=O)N=O)N=O was read as ELG1 DNA repair -7%, DT40 TDP1 CPT inconclusive, HT1080-NT tox 0%, IL1B secr inh 22, HT1080 IDH1KD tx 13% and DT40 TDP1 no CPT inconclusive.
`CC1(NC(=O)NCCCCCCNC(=O)NC2(C)CCS(=O)(=O)C2)CCS(=O)(=O)C1` (stereo unspecified) gave ELG1 DNA repair 21%, DT40 TDP1 CPT 6%, HT1080-NT tox 12%, IL1B secr inh 1, HT1080 IDH1KD tx 13% and DT40 TDP1 no CPT 1%.
`O=C(Nc1ccccc1)N1CCC2(CCNCC2)CC1` gave DT40 TDP1 CPT -14% and DT40 TDP1 no CPT -27%.
`O=C(Nc1ccccc1Br)N1CCN2CCCCC2C1` (stereo unspecified) gave DT40 TDP1 CPT -22% and DT40 TDP1 no CPT 11%.
COc1c(Br)cc(Br)cc1/C=N/NC(=O)c1cccnc1 was read as ELG1 DNA repair -25%, DT40 TDP1 CPT 18µM*, HT1080-NT tox -18%, IL1B secr inh 44, HT1080 IDH1KD tx inconclusive and DT40 TDP1 no CPT inconclusive.
`Cc1cccc(C)c1-n1nnnc1C(c1ccnc2ccccc12)N1CCCN(C(=O)OC(C)(C)C)CC1` (stereo unspecified) gave DT40 TDP1 CPT inconclusive, HT1080-NT tox 16%, IL1B secr inh 37, HT1080 IDH1KD tx inconclusive and DT40 TDP1 no CPT 18µM*.
Cc1ccc(NC(=O)c2c(C)oc3ccc(O)c(CN4CCCCCC4)c23)c(C)c1 was read as DT40 TDP1 CPT 9.2µM* and DT40 TDP1 no CPT 6.5µM*.
`COc1ccc(OC)c(-n2c(N)c(C(=O)NCC3CCCO3)c3nc4ccccc4nc32)c1` (stereo unspecified) gave ELG1 DNA repair 16µM*, DT40 TDP1 CPT inconclusive, HT1080-NT tox -2%, IL1B secr inh 0, HT1080 IDH1KD tx -7% and DT40 TDP1 no CPT inconclusive.
c1ccc(-c2nc(NC3CCCC3)c3ccccc3n2)cc1 was read as ELG1 DNA repair inconclusive, DT40 TDP1 CPT inconclusive, HT1080-NT tox -28%, IL1B secr inh -63*, HT1080 IDH1KD tx -13% and DT40 TDP1 no CPT -26%.
For COc1ccc(C(=O)C2CCCN(C(=O)COc3ccc(C(C)=O)cc3)C2)cc1F (stereo unspecified) the results were ELG1 DNA repair 15µM*, DT40 TDP1 CPT inconclusive, HT1080-NT tox -7%, IL1B secr inh 5, HT1080 IDH1KD tx -9% and DT40 TDP1 no CPT inconclusive.
COCCn1c(=NC(=O)c2cc3ccccc3oc2=O)sc2cc(S(N)(=O)=O)ccc21 was read as ELG1 DNA repair -12%, DT40 TDP1 CPT 0%, HT1080-NT tox -2%, IL1B secr inh 15, HT1080 IDH1KD tx -6% and DT40 TDP1 no CPT -27%.
Cc1cc(C)nc(SCc2nnc(SCC(=O)Nc3nc(-c4ccccc4)cs3)n2-c2ccccc2)n1 was read as ELG1 DNA repair -24%, DT40 TDP1 CPT inconclusive, HT1080-NT tox 4%, IL1B secr inh 0, HT1080 IDH1KD tx 4% and DT40 TDP1 no CPT 18µM*.
`CC1CC(C)CN(S(=O)(=O)c2ccc(NC(=O)CN3C(=O)NC(C)(c4ccccc4)C3=O)cc2)C1` (stereo unspecified) gave ELG1 DNA repair -8%, DT40 TDP1 CPT -7%, HT1080-NT tox -2%, IL1B secr inh 1, HT1080 IDH1KD tx 3% and DT40 TDP1 no CPT -2%.
For CC(=O)c1c(-c2ccccc2)c2cc([N+](=O)[O-])ccc2[nH]c1=O the results were ELG1 DNA repair inconclusive, DT40 TDP1 CPT inconclusive, HT1080-NT tox -2%, IL1B secr inh -11, HT1080 IDH1KD tx -4% and DT40 TDP1 no CPT 15µM*.
Screening CCCCNC(=O)CSc1nc2ccc(Nc3nc(N4CCOCC4)nc(N4CCOCC4)n3)cc2s1 returned ELG1 DNA repair 5.8µM*, DT40 TDP1 CPT 18µM*, HT1080-NT tox -14%, IL1B secr inh -17, HT1080 IDH1KD tx -28% and DT40 TDP1 no CPT 9.2µM*.
For Cc1cnc(NC(=O)c2sc3ccccc3c2Cl)s1 the results were ELG1 DNA repair inconclusive, DT40 TDP1 CPT inconclusive, HT1080-NT tox -8%, IL1B secr inh 48, HT1080 IDH1KD tx -11% and DT40 TDP1 no CPT inconclusive.
Screening O=S1(=O)N=C2CCCCCN2C(c2ccccc2)N1 (stereo unspecified) returned ELG1 DNA repair 9%, DT40 TDP1 CPT -6%, HT1080-NT tox 21%, IL1B secr inh 20, HT1080 IDH1KD tx 8% and DT40 TDP1 no CPT -2%.
For O=c1cnc2cnc(N3CCOCC3)nc2n1C1CC1 the results were DT40 TDP1 CPT 0% and DT40 TDP1 no CPT 2%.
Screening CCC(=O)C(C#N)(c1ccc(OC)c(OC)c1)C(C)C (stereo unspecified) returned ELG1 DNA repair inconclusive, DT40 TDP1 CPT -13%, HT1080-NT tox 10%, IL1B secr inh 13, HT1080 IDH1KD tx 15% and DT40 TDP1 no CPT 13%.
COCCCNC(=O)c1c(N)n(-c2ccc(S(N)(=O)=O)cc2)c2nc3ccccc3nc12 was read as ELG1 DNA repair 11%, DT40 TDP1 CPT -12%, HT1080-NT tox -24%, IL1B secr inh -13, HT1080 IDH1KD tx inconclusive and DT40 TDP1 no CPT -16%.
CCOc1cc(-c2c(C#N)c(N)nc3c2CCCC3)ccc1O was read as ELG1 DNA repair -13%, DT40 TDP1 CPT inconclusive, HT1080-NT tox -9%, IL1B secr inh -4, HT1080 IDH1KD tx -8% and DT40 TDP1 no CPT 21µM*.
`Cc1cc2cc(C(c3nnnn3Cc3ccco3)N3CCc4ccccc4C3)c(=O)[nH]c2cc1C` (stereo unspecified) gave ELG1 DNA repair inconclusive, DT40 TDP1 CPT inconclusive, HT1080-NT tox inconclusive, IL1B secr inh -58*, HT1080 IDH1KD tx inconclusive and DT40 TDP1 no CPT 23µM*.
